Source: the supplement of paper PMC10849652
Targets with a hit are over-represented here; the source holds about 8,800 in all. About 0.5% of all pairs of compound and target were hits. Unmarked numbers belong to inactive results.

Assays:
Assay in all cases: log2 fold change, soluble protein after heating vs DMSO (PISA); higher = thermal stabilisation; K562 lysate, 10 uM; active = over 0.2 and 3.5 SD of the protein, either way, in both replicates (recomputed)
[1] = compound: NCC(=O)Nc1ccc(-n2nc(C(F)(F)F)cc2-c2ccc3c(ccc4ccccc43)c2)cc1
Method in brief: (§1)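 To prepare the extract, K562 pellets were dounce-homogenised in PBS pH 7.4 with 1 mM MgCl2, giving crude material at 1 mg/mL protein. This was treated with 10 μM compound for 30 min, then heated in aliquots for 3 min over 48°C-58°C before pooling and addition of NP-40 to 0.5% at 4°C. Centrifugation at 21,000xg for 90 min left soluble protein in the supernatant, which TMTpro 16plex LC-MS/MS quantified with equalised channel sums. Results are log-two fold changes in thermal stability compared with solvent controls, from duplicates.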

vorinostat = compound: O=C(CCCCCCC(=O)Nc1ccccc1)NO [vorinostat]
Method in brief: as §1

silmitasertib = compound: O=C(O)c1ccc2c(c1)nc(Nc1cccc(Cl)c1)c1ccncc12 [silmitasertib]
Method in brief: as §1

[2] = compound: O=C1NC(=O)C(c2cnc3ccccn23)=C1c1cn2c3c(cc(F)cc13)CN(C(=O)N1CCCCC1)CC2
Method in brief: as §1

entospletinib = compound: c1cn2cc(-c3ccc4cn[nH]c4c3)nc(Nc3ccc(N4CCOCC4)cc3)c2n1 [entospletinib]
Method in brief: as §1

UniProt P30837, sequence (P30837 whole entry, looked up): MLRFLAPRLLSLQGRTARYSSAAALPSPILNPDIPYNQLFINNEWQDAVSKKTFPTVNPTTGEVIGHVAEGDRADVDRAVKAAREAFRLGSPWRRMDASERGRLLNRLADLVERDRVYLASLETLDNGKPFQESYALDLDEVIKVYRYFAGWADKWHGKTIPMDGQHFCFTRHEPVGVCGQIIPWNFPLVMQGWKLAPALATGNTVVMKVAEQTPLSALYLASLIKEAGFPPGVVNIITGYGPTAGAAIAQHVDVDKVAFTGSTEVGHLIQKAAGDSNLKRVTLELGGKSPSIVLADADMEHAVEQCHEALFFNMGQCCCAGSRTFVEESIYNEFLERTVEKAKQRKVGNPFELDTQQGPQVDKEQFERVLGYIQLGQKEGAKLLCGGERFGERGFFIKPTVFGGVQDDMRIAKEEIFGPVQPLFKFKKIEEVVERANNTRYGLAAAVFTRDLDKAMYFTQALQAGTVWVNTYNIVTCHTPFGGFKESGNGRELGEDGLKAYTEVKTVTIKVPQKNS
UniProt P00352, sequence (P00352 whole entry, looked up): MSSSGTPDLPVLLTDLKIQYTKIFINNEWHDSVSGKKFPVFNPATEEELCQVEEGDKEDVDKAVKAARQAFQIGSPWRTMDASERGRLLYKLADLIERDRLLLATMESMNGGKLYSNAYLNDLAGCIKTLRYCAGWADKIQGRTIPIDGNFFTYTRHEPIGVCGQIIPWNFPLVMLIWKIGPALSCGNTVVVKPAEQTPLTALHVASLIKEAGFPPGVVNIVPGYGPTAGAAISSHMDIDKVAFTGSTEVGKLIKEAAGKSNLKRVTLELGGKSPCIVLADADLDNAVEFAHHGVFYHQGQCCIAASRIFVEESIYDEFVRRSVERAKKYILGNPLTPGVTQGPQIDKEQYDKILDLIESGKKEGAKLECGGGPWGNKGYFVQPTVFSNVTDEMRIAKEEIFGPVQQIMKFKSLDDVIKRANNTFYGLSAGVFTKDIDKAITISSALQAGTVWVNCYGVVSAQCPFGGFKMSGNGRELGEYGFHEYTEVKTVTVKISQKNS
UniProt P51825, sequence (P51825 whole entry, looked up): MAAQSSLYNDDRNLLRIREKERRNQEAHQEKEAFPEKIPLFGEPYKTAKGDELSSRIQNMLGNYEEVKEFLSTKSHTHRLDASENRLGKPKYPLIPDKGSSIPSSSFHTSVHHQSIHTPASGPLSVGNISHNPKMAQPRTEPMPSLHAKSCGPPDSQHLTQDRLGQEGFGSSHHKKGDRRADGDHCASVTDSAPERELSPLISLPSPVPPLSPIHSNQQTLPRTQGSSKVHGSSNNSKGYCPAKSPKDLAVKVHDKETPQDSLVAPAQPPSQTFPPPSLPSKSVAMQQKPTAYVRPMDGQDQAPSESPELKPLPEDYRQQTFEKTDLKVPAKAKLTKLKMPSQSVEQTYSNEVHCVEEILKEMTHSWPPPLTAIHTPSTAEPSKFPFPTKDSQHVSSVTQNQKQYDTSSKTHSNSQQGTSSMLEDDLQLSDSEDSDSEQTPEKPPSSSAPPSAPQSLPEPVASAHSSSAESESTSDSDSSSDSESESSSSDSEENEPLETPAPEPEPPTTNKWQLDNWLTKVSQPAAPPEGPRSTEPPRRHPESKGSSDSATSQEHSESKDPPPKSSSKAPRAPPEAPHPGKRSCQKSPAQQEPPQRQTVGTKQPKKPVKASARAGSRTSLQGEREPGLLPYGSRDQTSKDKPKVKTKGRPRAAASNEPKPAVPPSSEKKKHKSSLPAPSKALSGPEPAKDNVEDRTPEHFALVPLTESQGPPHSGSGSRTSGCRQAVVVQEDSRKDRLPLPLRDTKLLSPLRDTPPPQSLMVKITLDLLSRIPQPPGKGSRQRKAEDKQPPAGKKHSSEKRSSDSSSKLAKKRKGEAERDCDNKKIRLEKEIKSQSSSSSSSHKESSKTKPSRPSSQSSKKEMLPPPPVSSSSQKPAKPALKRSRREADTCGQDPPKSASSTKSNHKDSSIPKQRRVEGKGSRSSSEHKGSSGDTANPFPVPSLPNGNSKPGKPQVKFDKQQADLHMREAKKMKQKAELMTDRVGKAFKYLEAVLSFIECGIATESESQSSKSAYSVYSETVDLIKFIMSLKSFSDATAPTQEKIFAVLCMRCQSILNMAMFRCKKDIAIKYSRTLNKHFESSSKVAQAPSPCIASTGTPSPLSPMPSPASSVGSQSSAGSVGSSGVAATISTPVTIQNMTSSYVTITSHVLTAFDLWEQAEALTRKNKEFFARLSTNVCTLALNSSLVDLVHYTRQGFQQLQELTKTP
UniProt P27144, sequence (P27144 whole entry, looked up): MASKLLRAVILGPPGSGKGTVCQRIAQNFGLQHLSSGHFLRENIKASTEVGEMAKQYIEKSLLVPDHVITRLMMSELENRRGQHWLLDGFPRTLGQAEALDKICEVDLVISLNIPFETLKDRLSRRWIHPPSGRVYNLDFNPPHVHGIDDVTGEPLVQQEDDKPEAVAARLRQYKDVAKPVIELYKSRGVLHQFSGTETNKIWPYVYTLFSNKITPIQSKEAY
UniProt P55263, sequence (P55263 whole entry, looked up): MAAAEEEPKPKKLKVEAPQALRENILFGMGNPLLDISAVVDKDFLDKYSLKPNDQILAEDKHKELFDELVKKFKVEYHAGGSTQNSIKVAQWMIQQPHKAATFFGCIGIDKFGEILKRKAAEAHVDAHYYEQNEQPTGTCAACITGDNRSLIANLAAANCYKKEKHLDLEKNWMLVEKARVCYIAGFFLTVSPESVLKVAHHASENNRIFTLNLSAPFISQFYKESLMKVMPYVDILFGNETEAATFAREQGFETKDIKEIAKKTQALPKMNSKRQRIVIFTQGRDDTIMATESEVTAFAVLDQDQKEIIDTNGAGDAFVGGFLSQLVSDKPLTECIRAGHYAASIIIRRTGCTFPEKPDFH
UniProt P09110, sequence (P09110 whole entry, looked up): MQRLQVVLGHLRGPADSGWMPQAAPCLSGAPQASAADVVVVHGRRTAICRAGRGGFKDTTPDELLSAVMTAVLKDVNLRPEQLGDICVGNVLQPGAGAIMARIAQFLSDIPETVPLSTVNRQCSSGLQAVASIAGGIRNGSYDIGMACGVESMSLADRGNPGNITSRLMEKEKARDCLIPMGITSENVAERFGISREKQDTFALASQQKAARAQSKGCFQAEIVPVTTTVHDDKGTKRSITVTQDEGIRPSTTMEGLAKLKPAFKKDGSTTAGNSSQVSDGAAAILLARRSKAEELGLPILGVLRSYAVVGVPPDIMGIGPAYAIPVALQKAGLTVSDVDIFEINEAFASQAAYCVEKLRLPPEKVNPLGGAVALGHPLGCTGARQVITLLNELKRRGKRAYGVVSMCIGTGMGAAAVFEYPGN
UniProt Q7L211, sequence (Q7L211 whole entry, looked up): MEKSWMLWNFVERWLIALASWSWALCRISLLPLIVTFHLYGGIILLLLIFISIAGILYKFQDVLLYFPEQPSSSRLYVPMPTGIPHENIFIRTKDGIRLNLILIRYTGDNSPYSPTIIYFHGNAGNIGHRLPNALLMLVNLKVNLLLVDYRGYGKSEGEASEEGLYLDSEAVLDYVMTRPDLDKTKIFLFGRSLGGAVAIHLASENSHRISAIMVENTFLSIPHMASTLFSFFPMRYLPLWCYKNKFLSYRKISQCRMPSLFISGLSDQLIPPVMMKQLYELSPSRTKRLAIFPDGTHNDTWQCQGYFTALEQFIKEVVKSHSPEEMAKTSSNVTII
UniProt O14727, sequence (O14727 whole entry, looked up): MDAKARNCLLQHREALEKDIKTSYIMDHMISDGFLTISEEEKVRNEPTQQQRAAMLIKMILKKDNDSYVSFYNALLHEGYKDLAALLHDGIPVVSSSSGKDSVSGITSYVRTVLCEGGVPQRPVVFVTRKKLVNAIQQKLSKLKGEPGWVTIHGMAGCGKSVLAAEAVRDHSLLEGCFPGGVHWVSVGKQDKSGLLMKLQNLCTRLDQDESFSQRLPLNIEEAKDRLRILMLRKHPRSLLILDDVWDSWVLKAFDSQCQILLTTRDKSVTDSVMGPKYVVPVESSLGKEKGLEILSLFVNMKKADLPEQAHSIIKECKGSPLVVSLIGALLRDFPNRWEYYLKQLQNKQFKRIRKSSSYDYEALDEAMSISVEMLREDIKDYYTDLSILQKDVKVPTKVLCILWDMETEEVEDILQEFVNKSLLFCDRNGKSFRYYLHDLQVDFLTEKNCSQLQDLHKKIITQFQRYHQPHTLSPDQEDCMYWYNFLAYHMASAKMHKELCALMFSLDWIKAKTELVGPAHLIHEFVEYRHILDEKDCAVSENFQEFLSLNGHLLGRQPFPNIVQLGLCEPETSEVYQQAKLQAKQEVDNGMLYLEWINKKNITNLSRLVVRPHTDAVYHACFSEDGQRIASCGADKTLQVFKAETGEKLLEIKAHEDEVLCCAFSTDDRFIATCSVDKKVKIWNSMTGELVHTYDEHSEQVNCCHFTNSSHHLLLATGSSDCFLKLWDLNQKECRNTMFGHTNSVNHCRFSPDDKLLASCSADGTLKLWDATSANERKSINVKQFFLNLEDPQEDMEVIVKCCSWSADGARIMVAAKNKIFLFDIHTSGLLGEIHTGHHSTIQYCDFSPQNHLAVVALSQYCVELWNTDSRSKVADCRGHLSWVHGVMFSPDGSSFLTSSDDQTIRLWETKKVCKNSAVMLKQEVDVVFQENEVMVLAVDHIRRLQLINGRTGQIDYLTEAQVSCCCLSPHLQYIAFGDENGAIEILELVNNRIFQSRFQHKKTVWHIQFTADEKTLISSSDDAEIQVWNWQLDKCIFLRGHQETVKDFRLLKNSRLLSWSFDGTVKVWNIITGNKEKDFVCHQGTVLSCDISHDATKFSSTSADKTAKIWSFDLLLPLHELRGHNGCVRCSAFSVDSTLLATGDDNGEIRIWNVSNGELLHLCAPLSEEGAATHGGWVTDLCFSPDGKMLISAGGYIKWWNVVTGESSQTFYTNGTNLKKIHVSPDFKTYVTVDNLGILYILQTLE
UniProt Q96BM9, sequence (Q96BM9 whole entry, looked up): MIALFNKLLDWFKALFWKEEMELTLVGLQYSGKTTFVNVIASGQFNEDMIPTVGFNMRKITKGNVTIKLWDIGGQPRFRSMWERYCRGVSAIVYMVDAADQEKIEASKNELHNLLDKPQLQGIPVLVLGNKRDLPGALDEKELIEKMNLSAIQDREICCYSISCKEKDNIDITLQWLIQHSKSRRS

ARMCX3 (UniProt Q9UH62) was tested, and the log2 fold change [1] was 0.042, the log2 fold change (vorinostat) was -0.279 (active) and the log2 fold change (silmitasertib) was 0.036. The log2 fold change [2] was -0.024 and the log2 fold change (entospletinib) was 0.047.

For AGPAT1 (UniProt Q99943), the log2 fold change [1] was -0.027, the log2 fold change (vorinostat) was -0.27 (active) and the log2 fold change (silmitasertib) was 0.106. It also gave a log2 fold change [2] of -0.029 and a log2 fold change (entospletinib) of 0.003.

For ALDH1B1 (UniProt P30837), the log2 fold change [1] was 0.027, the log2 fold change (vorinostat) was 1.15 (active) and the log2 fold change (silmitasertib) was -0.051. The log2 fold change [2] was -0.022 and the log2 fold change (entospletinib) was 0.033.

Target ARL8A (UniProt Q96BM9) has a log2 fold change [1] of 0.192, a log2 fold change (vorinostat) of 0.234 and a log2 fold change (silmitasertib) of -0.024. The log2 fold change [2] was -0.03 and the log2 fold change (entospletinib) was 0.002.

In the case of ACAA1 (UniProt P09110), the log2 fold change [1] is reported as -0.005, the log2 fold change (vorinostat) is reported as -0.332 (active) and the log2 fold change (silmitasertib) is reported as -0.039. The log2 fold change [2] was 0.033 and the log2 fold change (entospletinib) was 0.038.

AGPAT2 (UniProt O15120) was tested, and the log2 fold change [1] was -0.234, the log2 fold change (vorinostat) was 0.104 and the log2 fold change (silmitasertib) was -0.026. For the same target, the log2 fold change [2] was -0.052 and the log2 fold change (entospletinib) was 0.063.

In the case of ALDH1A1 (UniProt P00352), the log2 fold change [1] is reported as -0.038, the log2 fold change (vorinostat) is reported as 0.116 and the log2 fold change (silmitasertib) is reported as -0.011. The log2 fold change [2] was -0.018 and the log2 fold change (entospletinib) was 0.02.

AIMP1 isoform 2 (UniProt Q12904) was tested, and the log2 fold change [1] was -0.01, the log2 fold change (vorinostat) was -0.235 (active) and the log2 fold change (silmitasertib) was 0.02. It also gave a log2 fold change [2] of 0.007 and a log2 fold change (entospletinib) of 0.02.

With ADAMTS5 (UniProt Q9UNA0) the log2 fold change [1] was 0.137, the log2 fold change (vorinostat) was 0.028 and the log2 fold change (silmitasertib) was -0.065. The log2 fold change [2] was 0.062 and the log2 fold change (entospletinib) was -0.125.

For ACIN1 (UniProt E7EQT4), the log2 fold change [1] was 0.076, the log2 fold change (vorinostat) was 0.079 and the log2 fold change (silmitasertib) was -0.013. It also gave a log2 fold change [2] of -0.013 and a log2 fold change (entospletinib) of 0.021.

ADK (UniProt P55263) was tested, and the log2 fold change [1] was -0.049, the log2 fold change (vorinostat) was -0.052 and the log2 fold change (silmitasertib) was 0.073. For the same target, the log2 fold change [2] was 0.262 and the log2 fold change (entospletinib) was -0.027.

For APAF1 (UniProt O14727), the log2 fold change [1] was 0.021, the log2 fold change (vorinostat) was -0.292 (active) and the log2 fold change (silmitasertib) was 0.032. It also gave a log2 fold change [2] of 0.057 and a log2 fold change (entospletinib) of 0.032.

ALDH5A1 isoform 2 (UniProt P51649) was tested, and the log2 fold change [1] was -0.02, the log2 fold change (vorinostat) was 0.371 (active) and the log2 fold change (silmitasertib) was -0.005. For the same target, the log2 fold change [2] was -0.057 and the log2 fold change (entospletinib) was 0.003.

With ADD1 isoform 4 (UniProt P35611) the log2 fold change [1] was 0.037, the log2 fold change (vorinostat) was 0.237 and the log2 fold change (silmitasertib) was -0.148. It also gave a log2 fold change (entospletinib) of 0.056.

With AIMP2 (UniProt Q13155) the log2 fold change [1] was -0.046, the log2 fold change (vorinostat) was -0.347 (active) and the log2 fold change (silmitasertib) was 0.048. For the same target, the log2 fold change [2] was 0.017 and the log2 fold change (entospletinib) was -0.017.

ALDH18A1 isoform 2 (UniProt P54886) was tested, and the log2 fold change [1] was 0.097 and the log2 fold change [2] was 0.204.

For ARHGEF1 (UniProt M0QZR4), the log2 fold change [1] was 0.019, the log2 fold change (vorinostat) was -0.392 (active) and the log2 fold change (silmitasertib) was 0.023. For the same target, the log2 fold change [2] was 0.004 and the log2 fold change (entospletinib) was 0.003.

ADAM17 (UniProt P78536) was tested, and the log2 fold change [1] was 0.014, the log2 fold change (vorinostat) was 0.089 and the log2 fold change (silmitasertib) was -0.006. The log2 fold change [2] was 0.042 and the log2 fold change (entospletinib) was 0.014.

ARHGEF2 (UniProt V9GYF0) showed a log2 fold change [1] of 0.157 and a log2 fold change (entospletinib) of 0.081.

With ACTG1 (UniProt K7EM38) the log2 fold change (entospletinib) was -0.453.

Work on AIMP2 isoform 2 (UniProt Q13155) yielded a log2 fold change [2] of -0.07.

AFF1 isoform 2 (UniProt P51825) gave a log2 fold change [1] of 0.019, a log2 fold change (vorinostat) of -0.074 and a log2 fold change (silmitasertib) of -0.046. It also gave a log2 fold change [2] of -0.046 and a log2 fold change (entospletinib) of -0.064.

Work on ANP32E isoform 3 (UniProt Q9BTT0) yielded a log2 fold change [1] of 0.135 and a log2 fold change (entospletinib) of -0.095.

In the case of AK4 (UniProt P27144), the log2 fold change [1] is reported as -0.051, the log2 fold change (vorinostat) is reported as 0.037 and the log2 fold change (silmitasertib) is reported as -0.008. It also gave a log2 fold change [2] of -0.016 and a log2 fold change (entospletinib) of -0.02.

Target ABHD13 (UniProt Q7L211) has a log2 fold change [1] of 0.023, a log2 fold change [2] of 0.027 and a log2 fold change (entospletinib) of -0.12.

For ANP32A (UniProt P39687), the log2 fold change [1] was -0.005, the log2 fold change (vorinostat) was 0.08 and the log2 fold change (silmitasertib) was 0.063. It also gave a log2 fold change [2] of -0.027 and a log2 fold change (entospletinib) of 0.026.

ACLY isoform 2 (UniProt P53396) showed a log2 fold change [1] of 0.091, a log2 fold change [2] of -0.061 and a log2 fold change (entospletinib) of -0.047.

With ANKRD30A (UniProt Q9BXX3) the log2 fold change [2] was -0.011 and the log2 fold change (entospletinib) was -0.135.

For AMDHD2 (UniProt Q9Y303), the log2 fold change [1] was -0.092 and the log2 fold change [2] was 0.042.
